# Assay results as given in ChEMBL document CHEMBL3988442, “University of Dundee, Small-Polar-MMV Screening Library” (2021).
# Among all 67,000 compounds or so, about 300 (0.45%) showed an effect of 50% or more. Shown is part of a subset that was picked to be rich in strong results.
# Molecular target: Polyketide synthase Pks13 (Mycobacterium tuberculosis (strain ATCC 25618 / H37Rv)) (UniProt I6X8D2)
# Assay: Mycobacterium tuberculosis Polyketide synthase 13 Thioesterase (PKS13)
# Format: functional
# Design: scale not given: in the data most compounds retested in dose-response had high values
# Details: 30 µM
# Sequence of Polyketide synthase Pks13 (Mycobacterium tuberculosis (strain ATCC 25618 / H37Rv)) (I6X8D2 whole entry): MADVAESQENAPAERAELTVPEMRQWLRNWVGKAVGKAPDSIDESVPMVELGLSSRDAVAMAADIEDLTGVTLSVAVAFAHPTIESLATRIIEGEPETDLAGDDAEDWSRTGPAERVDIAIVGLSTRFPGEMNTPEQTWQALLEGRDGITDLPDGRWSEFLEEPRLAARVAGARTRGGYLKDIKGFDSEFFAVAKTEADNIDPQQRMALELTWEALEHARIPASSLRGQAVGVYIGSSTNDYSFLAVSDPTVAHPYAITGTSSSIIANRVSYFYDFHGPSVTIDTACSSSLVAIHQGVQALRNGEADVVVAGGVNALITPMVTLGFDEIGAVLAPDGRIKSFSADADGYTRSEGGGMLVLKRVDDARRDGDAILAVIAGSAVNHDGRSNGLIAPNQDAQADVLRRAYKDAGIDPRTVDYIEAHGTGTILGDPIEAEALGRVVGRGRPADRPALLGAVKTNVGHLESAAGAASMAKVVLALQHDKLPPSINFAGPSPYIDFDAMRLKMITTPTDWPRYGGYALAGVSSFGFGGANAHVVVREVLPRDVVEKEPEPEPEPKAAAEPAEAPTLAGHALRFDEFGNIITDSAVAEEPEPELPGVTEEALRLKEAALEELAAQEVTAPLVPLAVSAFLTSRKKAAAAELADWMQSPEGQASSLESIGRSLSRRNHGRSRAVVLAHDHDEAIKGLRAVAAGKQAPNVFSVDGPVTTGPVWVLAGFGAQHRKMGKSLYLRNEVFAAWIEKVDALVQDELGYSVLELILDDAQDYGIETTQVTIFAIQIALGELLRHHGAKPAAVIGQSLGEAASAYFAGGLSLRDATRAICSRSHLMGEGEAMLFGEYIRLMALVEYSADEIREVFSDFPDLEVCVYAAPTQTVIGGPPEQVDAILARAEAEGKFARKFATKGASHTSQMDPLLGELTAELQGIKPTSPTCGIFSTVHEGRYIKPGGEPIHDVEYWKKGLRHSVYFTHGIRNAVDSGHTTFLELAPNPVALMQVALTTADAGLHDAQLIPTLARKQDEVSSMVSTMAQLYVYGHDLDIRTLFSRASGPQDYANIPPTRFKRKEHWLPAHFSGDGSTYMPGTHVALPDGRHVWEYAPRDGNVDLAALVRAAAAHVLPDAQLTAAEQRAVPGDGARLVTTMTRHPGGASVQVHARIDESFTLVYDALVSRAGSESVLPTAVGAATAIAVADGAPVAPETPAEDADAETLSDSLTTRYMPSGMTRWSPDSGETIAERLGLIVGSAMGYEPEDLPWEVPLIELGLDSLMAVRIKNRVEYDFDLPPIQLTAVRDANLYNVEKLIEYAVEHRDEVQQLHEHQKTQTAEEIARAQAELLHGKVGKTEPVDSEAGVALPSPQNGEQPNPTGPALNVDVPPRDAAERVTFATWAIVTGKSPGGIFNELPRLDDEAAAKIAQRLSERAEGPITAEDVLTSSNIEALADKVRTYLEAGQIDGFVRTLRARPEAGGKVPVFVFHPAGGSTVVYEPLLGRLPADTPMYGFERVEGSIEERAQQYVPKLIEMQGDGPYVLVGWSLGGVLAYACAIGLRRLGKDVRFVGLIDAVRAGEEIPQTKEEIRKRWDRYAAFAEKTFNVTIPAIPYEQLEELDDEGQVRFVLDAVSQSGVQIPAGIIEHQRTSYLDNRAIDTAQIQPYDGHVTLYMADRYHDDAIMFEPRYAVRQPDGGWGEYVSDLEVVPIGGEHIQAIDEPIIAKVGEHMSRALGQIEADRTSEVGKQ
row,SMILES,Percent Effect [%]
1,Cc1nc(-c2ccc(Cl)s2)sc1C(=O)NC(C)(C)C(N)=O,59.7
2,Cc1nnc(N2C[C@@H](OCC3CCCC3)[C@H]3OCCC[C@H]32)s1,-34.8
3,COc1ccc(C(=O)Nc2cccc(SC)c2)c(OC)n1,-19.8
4,CC1(C(=O)NCc2cccnc2Oc2ccc(F)cc2F)CCCNC1 (stereo unspecified),-16.5
5,Fc1cccc(CN2C[C@@H]3COC[C@]3(COCc3ccncc3)C2)c1,0.554
6,CCC(CC)C(=O)n1ccn(S(=O)(=O)c2ccc(C)cc2)c1=O,69.1
7,O=C1N(C2CCCCC2)C[C@H]2CN(C3CCC3)CCN12,5.32
8,OCC1(CCOc2ccccc2)CCCN(c2ccc(Cl)cn2)C1 (stereo unspecified),56.5
9,CC(C)Nc1nc2c(cc1C(=O)NCC1CC1)CCN(C)CC2,90.8
10,Cc1cc(C)n(-c2nc(C(=O)NCCN3CCC(C)CC3)cs2)n1,51.2
11,CC(C)(C)Nc1nc(-c2cccnc2)c(-c2ccnc(NCCO)n2)s1,121
12,CC(=O)N1CCC(NC(=O)c2cc(Cl)ccc2-n2cnnn2)CC1,-14.8
13,CC(CNS(=O)(=O)CCCC#N)c1ccsc1 (stereo unspecified),-31.9
14,Cc1cccc(C(C)CNS(=O)(=O)CCCC#N)c1 (stereo unspecified),50.7
15,Cn1cnc2c1C(COCC1CCOCC1)CN(C1CCOCC1)C2 (stereo unspecified),-38
16,CC(Nc1cnn(C)c(=O)c1Cl)c1ccc(F)cc1 (stereo unspecified),-8.28
17,Cc1ccnc(OC[C@]23COC[C@H]2CN(C(=O)c2cnccn2)C3)n1,-10.7
18,CCOc1ccc(NS(=O)(=O)c2cc(C)c(C(=O)O)s2)cc1F,-32.1
19,CS(=O)(=O)NCc1cc(-c2cc(F)cc(F)c2)nc(N2CCCC2)n1,22.1
20,Cc1cnc(N2CCCC(O)C2)nc1-c1ccnn1C (stereo unspecified),5.81
21,CN1C[C@@H](C(=O)NC(C)(C)C)[C@@]2(CCc3ccccc3C(=O)N2)C1,1.71
22,Cc1nc(COC[C@@H]2CC[C@H]3[C@H](CCN3c3ncccn3)O2)cs1,-28.4
23,COCCNC(=O)[C@@H]1CN(c2ncccn2)C[C@H]2OCC[C@H]21,-43.5
24,CN(C)CC(=O)N1Cc2nc(C(=O)NCc3ccccc3)oc2C1,72.3

row,SMILES,Percent Effect [%]
1,CCc1nnc(CN2CCOC(Cn3cc(C)cn3)C2)o1 (stereo unspecified),52.7
2,O[C@@H]1C[C@@](CNCC2CC2)(COc2cccnc2)C[C@@H]1O,-28.2
3,CN(C)C[C@H]1OC[C@@H]2CCN(C(=O)c3ccc[nH]3)C[C@@H]21,11.4
4,COc1ccccc1C(=O)Nc1ccc([C@@H](O)[C@H]2COCC(=O)N2)cc1,3.39
5,CC(C)c1nnc(CN2CCCC3(CC2)CN(C)C(=O)O3)o1 (stereo unspecified),-10.9
6,COc1cccc(CN2CCC3(COCc4cnc(N(C)C)nc43)C2)c1 (stereo unspecified),111
7,CCc1cnc(N2CC[C@H]3[C@@H]2CCC(=O)N3c2ccccc2)nc1,-13.3
8,O=C(O)Cn1nc(C2CC2)c2c(-c3cccs3)ccnc21,46.3
9,COCc1nc(C(=O)N2CCCC2c2cccc(C)c2)cs1 (stereo unspecified),-1.31
10,CCOc1c(Cl)cccc1NS(=O)(=O)c1cc(C)c(C(=O)O)s1,-18.8
11,O=C(Nc1ccccn1)C1CC(=O)N(Cc2ccccn2)C1 (stereo unspecified),-26.6
12,COc1ccc(CCNC(=O)C(C)Nc2ccc(C)c(C)c2)cc1 (stereo unspecified),1.46
13,Cc1noc([C@H]2COC[C@H]3CN(C(=O)Cc4ccsc4)C[C@H]32)n1,-1.57
14,CN1C(=O)[C@H]2CC[C@@H]1CN(C(=O)c1sccc1S(N)(=O)=O)C2,-33.4
15,CN(C)C(=O)c1nc(-c2ccc(S(C)(=O)=O)cc2)c2cnccn12,9.33
16,CC[C@H](C)[C@H](N)C(=O)Nc1nc(-c2cnc(N(C)C)nc2)cs1,146
17,O=C(CC1CC1)NC[C@]12COC[C@H]1CN(c1ncc(F)cn1)C2,8.61
18,CN(C)C(=O)CO[C@@H]1CC[C@H]2[C@H]1OCCN2C(=O)C1CCOCC1,-1.73
19,O=C([C@@H]1COC[C@H]2CN(c3ccncn3)C[C@H]21)N1CCCCO1,-30
20,Cc1ccc(N2CC[C@H]3OCC[C@@]3(C(=O)N3CCCO3)C2)nn1,-34
21,CSc1ccccc1CN1C[C@H]2C(=O)N(CC3CC3)C[C@@]2(C(=O)O)C1,-23
22,NC(=O)C1CCN(c2nc3nccc(-c4ccccc4)c3c(=O)[nH]2)CC1,-5.28
23,COCC(=O)NC[C@H]1CC[C@H](c2nnc(-c3cccnc3)o2)CC1,5.07
24,Cc1cc(C)c2cc(CNCc3ccccc3)c3nn(C)c(=O)n3c2c1,-72.8

row,SMILES,Percent Effect [%]
1,CCOc1ccc2nc(CN3CCC(CNC(C)=O)C3)ccc2c1 (stereo unspecified),-18.1
2,CS(=O)(=O)NCc1cc(-c2cc(F)cc(F)c2)nc(N2CC[C@H](O)C2)n1,147
3,Cc1ccc(CS(=O)(=O)N2CC[C@H]3[C@H]2CCN3C)cc1,37.1
4,COCCN1C(=O)C[C@@H]2[C@H]1CCN2C(=O)c1ccc[nH]1,-9.69
5,Cn1cc(CN2CC[C@@H]3[C@@H]2CCN3Cc2ccc3c(c2)OCO3)cn1,-41.2
6,CC(NC(=O)COCC(F)(F)F)c1nnc2n1CCCCC2 (stereo unspecified),-15.5
7,CCCN1CCCC1c1nc(Cc2ccc(F)cc2)no1 (stereo unspecified),-12.9
8,COc1cccc(-c2ccnc3nc(N4CCCCC4)[nH]c(=O)c23)c1,-83.6
9,Cc1nc(CN2C[C@H]3C[C@H](C(=O)NCC4CC4)N(C)[C@H]3C2)cs1,16.8
10,CCn1cc(-c2cc(-c3ccn(C)c3)nc(N)c2C#N)cc1C#N,58.3
11,COCCCN1C(=O)CC[C@H]2CN(Cc3cc4ccccc4o3)CC[C@H]21,-4.88
12,CN(Cc1ccncc1)C1CCC[C@@H]2CN(c3ncccn3)C[C@H]12 (stereo partly specified),-25.8
13,Cc1ccc(S(=O)(=O)n2ccn(C(=O)COc3ccccc3)c2=O)cc1,-1
14,O=S(=O)(Nc1cnc(N2CCOCC2)nc1)c1ccc(C(F)(F)F)cc1,-20.2
15,O=c1ccc2c(n1Cc1ccncc1)CCN(Cc1ccoc1)CC2,6.04
16,Cc1ccc(C(=O)N2C[C@H](OCc3cccnc3)[C@H]3COC[C@H]32)cn1,-11.8
17,O=C(NCc1ccco1)[C@H]1C[C@H]2OCC[C@H]2N(C(=O)c2ccnnc2)C1,-21.2
18,CNC(=O)[C@H]1C[C@@H]2CCN(CCc3ccccc3)C[C@@H]2O1,-653
19,CC(C)c1cc(C(=O)N2CCN(CC3CC3)[C@@H]3CS(=O)(=O)C[C@@H]32)on1,-6.23
20,Cc1ccccc1CN1CC[C@H]2C[C@H](C(=O)N(C)C)O[C@H]2C1,-13.3
21,COc1ccc(CC(C)Nc2cccc(F)c2)cc1 (stereo unspecified),8.52
22,CC1CCN(S(=O)(=O)c2cccn(CC(=O)NC3CCCC3)c2=O)CC1,3.17
23,CN(C)C[C@@H]1CCC[C@@H]2CN(c3cccnc3)C[C@@H]21,-20.9
